Assay results published in the supplement of paper PMC10849652.
The full data set covers some 8,800 targets. This sample favours those with a hit. About 0.5% of all pairs of compound and target were hits.

Tests used:
Assay in all cases: log2 fold change, soluble protein after heating vs DMSO (PISA); higher = thermal stabilisation; K562 lysate, 10 uM; active = over 0.2 and 3.5 SD of the protein, either way, in both replicates (recomputed)
[1] = compound: C1=CC=C(C=C1)[C@H](COC2=CC3=C(C=C2)NC(=O)N3)NC(=O)C4=CC=CN(C4=O)CC5=CC(=C(C=C5)F)F
In short: (§1)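 Values give the log-two fold change in thermal stability against solvent controls, from duplicates. Crude K562 extract at 1 mg/mL protein, made by dounce homogenisation in PBS pH 7.4 with 1 mM MgCl2, was treated with 10 μM compound for 30 min. After 3 min heating across 48°C-58°C, aliquots were pooled, adjusted to 0.5% NP-40 at 4°C and centrifuged at 21,000xg for 90 min. The supernatant was measured by TMTpro 16plex LC-MS/MS with channel sums equalised.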

[2] = compound: CC1=C(SC2=C1C(=N[C@H](C3=NN=C(N32)C)CC(=O)N)C4=CC=C(C=C4)Cl)C
In short: as §1

[3] = compound: CC1=C2C(=CC=C1)N=C(N(C2=O)C3=CC=CC=C3C)CN4C=NC5=C(N=CN=C54)N
In short: as §1

[4] = compound: Cc1sc2c(c1C)C(c1ccc(Cl)cc1)=N[C@@H](CC(=O)OC(C)(C)C)c1nnc(C)n1-2
In short: as §1

[5] = compound: c1ccc([C@@H]2C[C@H]2NC2CCNCC2)cc1
In short: as §1

Measured: log2 fold change

SPAG5 (UniProt Q96R06)
inactive: [1] 0.006 | [2] 0.004 | [3] 0.021 | [4] 0.013 | [5] 0.026

SNRPF (UniProt P62306)
inactive: [1] 0.04 | [2] -0.084 | [3] -0.12 | [4] -0.103 | [5] -0.206

SMC4 (UniProt C9JJ64)
inactive: [1] -0.189 | [2] 0.179

TAOK2 (UniProt Q9UL54)
inactive: [1] -0.033 | [2] 0.118 | [3] -0.001 | [4] 0.242 | [5] -0.105

STAT2 (UniProt P52630)
inactive: [1] -0.033 | [2] 0.005 | [3] 0.043 | [4] 0.033 | [5] 0.017

SRSF9 (UniProt Q13242)
inactive: [1] 0.015 | [2] 0.024 | [3] -0.076 | [4] 0.06 | [5] -0.014

SORBS3 (UniProt O60504)
inactive: [1] 0.047 | [2] 0.081 | [3] -0.049 | [4] 0.028 | [5] 0.022

SFN (UniProt P31947)
inactive: [1] 0.039 | [2] -0.033 | [3] -0.023 | [4] 0.041 | [5] 0.046

SLC38A10 (UniProt Q9HBR0)
inactive: [1] 0.007 | [2] 0.007 | [3] 0.036 | [4] -0.053 | [5] -0.04

SMAD2 (UniProt Q15796)
inactive: [1] -0.006 | [2] 0.024 | [3] -0.104 | [4] 0.023 | [5] 0

SNRNP40 (UniProt Q96DI7)
UniProt Q96DI7, sequence (Q96DI7 whole entry, looked up): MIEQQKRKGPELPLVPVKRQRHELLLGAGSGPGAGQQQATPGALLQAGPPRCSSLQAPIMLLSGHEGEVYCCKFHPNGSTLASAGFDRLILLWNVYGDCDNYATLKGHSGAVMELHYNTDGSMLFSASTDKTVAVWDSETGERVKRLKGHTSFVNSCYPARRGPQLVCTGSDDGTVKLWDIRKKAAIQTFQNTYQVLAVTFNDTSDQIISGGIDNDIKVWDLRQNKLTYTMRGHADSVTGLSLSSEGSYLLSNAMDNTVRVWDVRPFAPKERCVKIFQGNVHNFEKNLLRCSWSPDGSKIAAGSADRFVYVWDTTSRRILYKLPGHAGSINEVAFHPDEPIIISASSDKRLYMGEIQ
inactive: [1] 0.023 | [2] -0.03 | [3] 0.012 | [4] 0 | [5] -0.002

SNRPD3 (UniProt P62318)
inactive: [1] -0.02 | [2] -0.011 | [3] 0.022 | [4] -0.027 | [5] -0.118

TADA3 (UniProt O75528)
UniProt O75528, sequence (O75528 whole entry, looked up): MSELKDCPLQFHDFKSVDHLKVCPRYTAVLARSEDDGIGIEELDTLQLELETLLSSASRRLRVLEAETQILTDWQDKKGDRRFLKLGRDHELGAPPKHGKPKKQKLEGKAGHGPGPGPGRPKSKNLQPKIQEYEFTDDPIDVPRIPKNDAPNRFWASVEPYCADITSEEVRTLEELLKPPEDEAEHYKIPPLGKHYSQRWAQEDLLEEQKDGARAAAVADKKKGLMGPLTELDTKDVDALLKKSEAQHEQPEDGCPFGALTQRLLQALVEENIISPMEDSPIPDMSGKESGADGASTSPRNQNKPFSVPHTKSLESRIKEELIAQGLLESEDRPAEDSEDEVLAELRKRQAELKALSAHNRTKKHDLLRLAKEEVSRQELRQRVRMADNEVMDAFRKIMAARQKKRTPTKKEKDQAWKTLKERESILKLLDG
inactive: [1] 0.043 | [2] 0 | [3] 0.087 | [4] -0.015 | [5] -0.098

SMC1B isoform 3 (UniProt Q8NDV3)
UniProt Q8NDV3, sequence (Q8NDV3 whole entry, looked up): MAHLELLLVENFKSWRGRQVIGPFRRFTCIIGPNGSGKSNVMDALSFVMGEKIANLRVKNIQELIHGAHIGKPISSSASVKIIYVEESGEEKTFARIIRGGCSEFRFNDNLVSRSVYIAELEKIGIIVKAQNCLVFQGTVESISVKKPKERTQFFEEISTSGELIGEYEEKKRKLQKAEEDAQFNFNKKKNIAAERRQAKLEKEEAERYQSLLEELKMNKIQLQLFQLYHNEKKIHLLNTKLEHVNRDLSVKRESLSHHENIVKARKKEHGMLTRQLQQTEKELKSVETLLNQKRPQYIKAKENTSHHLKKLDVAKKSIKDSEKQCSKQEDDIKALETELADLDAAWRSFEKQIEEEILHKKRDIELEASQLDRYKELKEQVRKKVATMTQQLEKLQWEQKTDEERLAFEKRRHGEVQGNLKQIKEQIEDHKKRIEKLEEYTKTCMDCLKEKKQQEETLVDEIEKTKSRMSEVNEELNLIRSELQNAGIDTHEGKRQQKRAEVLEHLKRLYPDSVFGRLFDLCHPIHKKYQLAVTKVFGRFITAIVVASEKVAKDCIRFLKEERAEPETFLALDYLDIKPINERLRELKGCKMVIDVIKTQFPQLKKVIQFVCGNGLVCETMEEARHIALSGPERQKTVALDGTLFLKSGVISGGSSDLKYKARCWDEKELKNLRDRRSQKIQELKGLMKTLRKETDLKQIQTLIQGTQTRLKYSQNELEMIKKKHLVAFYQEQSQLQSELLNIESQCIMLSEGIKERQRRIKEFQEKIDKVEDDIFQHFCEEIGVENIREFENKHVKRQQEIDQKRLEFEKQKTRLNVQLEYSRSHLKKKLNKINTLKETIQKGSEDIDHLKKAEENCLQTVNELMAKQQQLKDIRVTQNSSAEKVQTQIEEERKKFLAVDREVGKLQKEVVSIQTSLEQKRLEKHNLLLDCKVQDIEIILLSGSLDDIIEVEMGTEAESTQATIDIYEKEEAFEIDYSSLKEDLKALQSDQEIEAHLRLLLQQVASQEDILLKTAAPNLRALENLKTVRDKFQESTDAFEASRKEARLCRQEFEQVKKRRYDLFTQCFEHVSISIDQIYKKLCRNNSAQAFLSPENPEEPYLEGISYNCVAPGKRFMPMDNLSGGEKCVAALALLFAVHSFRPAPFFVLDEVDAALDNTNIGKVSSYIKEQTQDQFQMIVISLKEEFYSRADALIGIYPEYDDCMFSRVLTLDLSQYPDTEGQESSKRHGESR
inactive: [1] 0.009 | [2] 0.076 | [3] 0.12 | [4] -0.063

SMAP2 (UniProt Q8WU79)
inactive: [1] 0.02 | [2] -0.002 | [3] 0.029 | [4] 0.049 | [5] 0.02

SSNA1 (UniProt O43805)
inactive: [1] 0.034 | [2] -0.038 | [3] 0.009 | [4] -0.129 | [5] -0.075

STK4 (UniProt Q13043)
UniProt Q13043, sequence (Q13043 whole entry, looked up): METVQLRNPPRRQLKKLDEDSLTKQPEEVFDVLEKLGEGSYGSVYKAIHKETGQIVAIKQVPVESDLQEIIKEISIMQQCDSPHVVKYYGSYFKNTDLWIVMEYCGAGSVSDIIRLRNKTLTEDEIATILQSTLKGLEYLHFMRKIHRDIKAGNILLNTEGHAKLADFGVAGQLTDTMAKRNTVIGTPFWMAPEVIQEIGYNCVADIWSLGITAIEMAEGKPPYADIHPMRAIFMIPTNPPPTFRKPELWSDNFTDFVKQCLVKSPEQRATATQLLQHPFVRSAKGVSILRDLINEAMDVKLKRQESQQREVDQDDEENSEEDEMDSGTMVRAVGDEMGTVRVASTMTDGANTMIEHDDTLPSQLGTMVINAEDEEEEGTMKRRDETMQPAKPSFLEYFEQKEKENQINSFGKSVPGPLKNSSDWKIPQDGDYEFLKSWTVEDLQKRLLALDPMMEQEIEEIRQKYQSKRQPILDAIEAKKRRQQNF
inactive: [1] -0.031 | [2] -0.098 | [3] -0.05 | [4] -0.029 | [5] -0.124

STK11IP (UniProt Q8N1F8)
inactive: [1] 0.002 | [2] 0.072 | [3] 0.019 | [4] 0.019 | [5] 0.015

SND1 (UniProt Q7KZF4)
UniProt Q7KZF4, sequence (Q7KZF4 whole entry, looked up): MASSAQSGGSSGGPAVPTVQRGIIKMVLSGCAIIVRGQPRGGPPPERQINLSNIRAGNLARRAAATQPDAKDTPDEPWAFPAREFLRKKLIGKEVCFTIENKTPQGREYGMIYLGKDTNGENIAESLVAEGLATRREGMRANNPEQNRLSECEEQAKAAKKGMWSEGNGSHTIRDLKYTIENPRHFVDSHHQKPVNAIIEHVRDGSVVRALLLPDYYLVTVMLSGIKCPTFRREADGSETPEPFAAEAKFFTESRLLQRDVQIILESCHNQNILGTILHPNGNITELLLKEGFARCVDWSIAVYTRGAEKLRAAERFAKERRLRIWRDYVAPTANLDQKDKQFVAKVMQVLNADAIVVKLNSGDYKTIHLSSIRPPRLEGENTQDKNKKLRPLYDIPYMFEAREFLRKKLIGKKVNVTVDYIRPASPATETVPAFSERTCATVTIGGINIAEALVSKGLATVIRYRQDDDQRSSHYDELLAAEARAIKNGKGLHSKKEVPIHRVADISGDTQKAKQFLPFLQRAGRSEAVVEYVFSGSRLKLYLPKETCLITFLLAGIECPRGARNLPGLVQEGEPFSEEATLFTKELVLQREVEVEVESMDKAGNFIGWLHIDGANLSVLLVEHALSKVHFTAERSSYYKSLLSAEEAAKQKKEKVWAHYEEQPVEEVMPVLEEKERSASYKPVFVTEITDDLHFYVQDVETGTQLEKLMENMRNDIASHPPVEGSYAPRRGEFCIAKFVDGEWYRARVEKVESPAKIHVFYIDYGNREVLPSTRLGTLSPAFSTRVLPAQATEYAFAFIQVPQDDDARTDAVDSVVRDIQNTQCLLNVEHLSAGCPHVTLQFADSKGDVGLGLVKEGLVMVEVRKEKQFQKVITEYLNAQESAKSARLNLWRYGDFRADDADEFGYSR
inactive: [1] -0.008 | [2] 0.021 | [3] 0.022 | [4] 0.037 | [5] 0.041

STMN3 (UniProt Q9NZ72)
inactive: [1] 0.046 | [2] -0.053 | [3] 0.065 | [4] -0.061

STK3 isoform 2 (UniProt Q13188)
UniProt Q13188, sequence (Q13188 whole entry, looked up): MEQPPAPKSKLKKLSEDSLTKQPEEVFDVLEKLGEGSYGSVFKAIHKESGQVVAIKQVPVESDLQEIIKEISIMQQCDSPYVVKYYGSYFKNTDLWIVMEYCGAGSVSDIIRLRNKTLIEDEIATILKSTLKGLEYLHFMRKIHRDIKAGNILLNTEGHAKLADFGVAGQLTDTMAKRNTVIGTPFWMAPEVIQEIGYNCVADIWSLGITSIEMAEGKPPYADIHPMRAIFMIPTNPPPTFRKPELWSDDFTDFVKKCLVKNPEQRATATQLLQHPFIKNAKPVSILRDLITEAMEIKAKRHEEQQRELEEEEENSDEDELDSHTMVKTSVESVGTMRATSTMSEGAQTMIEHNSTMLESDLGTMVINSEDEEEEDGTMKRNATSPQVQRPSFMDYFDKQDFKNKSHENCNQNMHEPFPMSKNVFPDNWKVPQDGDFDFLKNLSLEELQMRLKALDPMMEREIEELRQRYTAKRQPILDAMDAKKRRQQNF
inactive: [1] -0.031 | [2] -0.042 | [3] -0.108 | [4] 0.01 | [5] -0.073

SPA17 (UniProt Q15506)
UniProt Q15506, sequence (Q15506 whole entry, looked up): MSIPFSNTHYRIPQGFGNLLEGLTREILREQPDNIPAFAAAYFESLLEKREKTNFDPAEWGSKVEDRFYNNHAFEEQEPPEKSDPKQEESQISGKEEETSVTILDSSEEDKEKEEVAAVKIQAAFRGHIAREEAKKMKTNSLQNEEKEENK
inactive: [1] 0.057 | [2] -0.064 | [3] -0.006 | [4] -0.132 | [5] -0.364

TAPT1 (UniProt Q6NXT6)
inactive: [1] -0.004 | [2] -0.023 | [3] 0.092 | [4] -0.07 | [5] -0.128

SYNE2 isoform 2 (UniProt Q8WXH0)
inactive: [1] -0.037 | [2] 0.044 | [3] 0.02 | [4] -0.065 | [5] -0.416

SPAG1 (UniProt Q07617)
UniProt Q07617, sequence (Q07617 whole entry, looked up): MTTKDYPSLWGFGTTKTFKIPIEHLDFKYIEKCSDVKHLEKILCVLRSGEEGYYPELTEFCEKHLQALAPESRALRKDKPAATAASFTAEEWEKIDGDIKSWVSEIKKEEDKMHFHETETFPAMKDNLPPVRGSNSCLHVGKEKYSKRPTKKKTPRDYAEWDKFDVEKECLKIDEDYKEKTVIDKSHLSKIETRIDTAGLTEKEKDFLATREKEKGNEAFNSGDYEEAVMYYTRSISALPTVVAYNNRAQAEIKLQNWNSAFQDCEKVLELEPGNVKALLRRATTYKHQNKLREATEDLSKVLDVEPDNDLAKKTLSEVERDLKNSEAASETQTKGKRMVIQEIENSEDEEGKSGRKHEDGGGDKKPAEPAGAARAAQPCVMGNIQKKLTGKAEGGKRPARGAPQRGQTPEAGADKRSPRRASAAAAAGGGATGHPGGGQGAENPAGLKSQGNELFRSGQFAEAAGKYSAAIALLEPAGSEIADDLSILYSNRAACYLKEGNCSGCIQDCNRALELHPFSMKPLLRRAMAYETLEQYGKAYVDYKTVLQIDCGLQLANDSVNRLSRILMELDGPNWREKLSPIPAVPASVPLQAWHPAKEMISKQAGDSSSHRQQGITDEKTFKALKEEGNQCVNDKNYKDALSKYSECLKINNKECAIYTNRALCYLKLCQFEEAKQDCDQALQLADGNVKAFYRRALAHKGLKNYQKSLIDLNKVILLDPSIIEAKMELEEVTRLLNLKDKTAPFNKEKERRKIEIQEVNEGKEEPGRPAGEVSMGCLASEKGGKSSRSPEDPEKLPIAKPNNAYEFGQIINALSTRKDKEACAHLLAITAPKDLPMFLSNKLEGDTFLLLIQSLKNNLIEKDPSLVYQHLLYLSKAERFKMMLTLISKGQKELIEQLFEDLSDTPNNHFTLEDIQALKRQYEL
inactive: [1] -0.046 | [2] -0.327 | [3] 0.081
